ELG1 repair inh: qHTS screen for small molecules that inhibit ELG1-dependent DNA repair in human embryonic kidney (HEK293T) cells expressing luciferase-tagged ELG1; Potency, µM (series often up to 46.1 µM), usual class: inhibitors; 330,000 compounds, 2.3% hits; HEK293T ELG1-luciferase reporter, luminescence, 16 h; DNA damage induced by 5-fluorouridine; also: nearly all actives have a fitted effect of over 55% in size
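Quantitative HTS, concentration-response format. 2,000 cells/well co-treated with 5-fluorouridine and compound, 16 hr in 5% CO2 at 37 °C; ONE-Glo luminescence read after 30 min.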
IL1B secr inh: qHTS for Inhibitors of Inflammasome Signaling: IL-1-beta AlphaLISA Primary Screen. activity change, % at 57.5 µM. AID 743279, 2014. THP-1 LPS/ATP IL-1B secretion, AlphaLISA, 16 h; hits give low values. 360,000 compounds, 4.7% hits; in the data active = activity change below about -50%; inconclusive = mostly about -30% to -49%
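THP-1 cells pretreated 1 hr with compounds (up to 57.5 uM final), then stimulated with LPS (250 ng/mL final) plus ATP (1.25 mM final); secreted IL-1B measured by AlphaLISA after 16 hr, decreased signal indicating inhibition.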
DT40 TDP1 no CPT: qHTS for Inhibitors of human tyrosyl-DNA phosphodiesterase 1 (TDP1): qHTS in cells in absence of CPT; DT40 Tdp1-/- hTDP1 cells, no CPT, ATP luminescence, 48 h; Potency, µM (series often up to 46.2 µM), hits mostly inhibitors; 420,000 compounds, 15% hits; AID 686978, 2013; also: nearly all actives have a fitted effect of over 55% in size
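Chicken DT40 Tdp1-/- cells stably complemented with human TDP1 were seeded at 400 cells/well with DMSO in place of 20 nM camptothecin. After compound pinning, cells grew at least 48 hr at 37 °C; viability read by CellTiter-Glo luminescence.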
HT1080NT lethal: qHTS for induction of synthetic lethality in tumor cells producing 2HG: qHTS for the HT-1080-NT fibrosarcoma cell line | HT-1080-NT fibrosarcoma viability, CellTiter-Glo ATP luminescence, 48 h | Potency, µM (series often up to 46.1 µM), actives largely listed as cytotoxic | 360,000 compounds, 1.6% hits | AID 686970, 2013;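 also: NT is the 2HG producing partner of a matched IDH1 knockdown line; nearly all actives have a fitted effect of over 55% in size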
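Luminescent CellTiter-Glo readout after 48 hours of compound exposure at 37 degrees C defined viability of HT-1080-NT cells. Activity was normalized to DMSO wells and cell-free media wells; concentration-response curves were fitted and assigned curve classes.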
HT1080 IDH1KD tx: qHTS for induction of synthetic lethality in tumor cells producing 2HG: qHTS for the HT-1080-IDH1KD cell line. AID 686971, 2013. Potency, µM (top dose mostly 46.1 µM), actives largely listed as cytotoxic. HT-1080 IDH1 knockdown viability, ATP luminescence, 48 h. 360,000 compounds, 2% hits
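In this qHTS, HT-1080 cells depleted of IDH1 are exposed for 48 h at 37 °C to compound titrations. Toxicity is scored from CellTiter-Glo luminescence, with DMSO as full viability and medium alone as none.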
DT40 TDP1 CPT: qHTS for Inhibitors of human tyrosyl-DNA phosphodiesterase 1 (TDP1): qHTS in cells in presence of CPT; AID 686979, 2013; 420,000 compounds, 12% hits; Potency, µM (titrated, usually from 46.2 µM), usual class: inhibitors; chicken DT40 Tdp1-/-;hTDP1 cells + 20 nM CPT, ATP luminescence, 48 h; also: nearly all actives have a fitted effect of over 55% in size
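Chicken DT40 Tdp1-/- cells complemented with human TDP1, 400 cells/well, exposed to compounds plus 20 nM camptothecin for at least 48 h at 37 C; viability read as ATP content by CellTiter-Glo luminescence.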
Hits are given with their value; . = inactive; ? = inconclusive; / = no result shown; [ ] = remark or other dose. The list is not random: actives were taken first. Their share in the collection is about 19%. Unless noted, calls follow the shape of the dose curve; as a rule, active = well fitted curve in the direction sought with a large enough effect; inconclusive = small, poorly fitted or top-dose-only effect, or another doubt; inactive = no such curve, though single readings can be large; an effect the other way counts as inactive or inconclusive.

SMILES	ELG1 repair inh	IL1B secr inh	DT40 TDP1 no CPT	HT1080NT lethal	HT1080 IDH1KD tx	DT40 TDP1 CPT
S=C(NCCc1ccccc1)N1CCC2CC1c1c(Cl)cccc12 (stereo not given)	/	.	16µM	.	.	?
CC(C(=O)Nc1ccccc1-c1ccccc1)N1CCCCC1 (stereo not given)	.	.	?	.	.	.
C/C(=C\C(=S)Nc1ccccc1)Nc1ccccc1	?	.	16µM	.	.	15µM
COc1cc2c(cc1O)CCC1C2CC[C@@]2(C)C1CC[C@@H]2O (stereo not given in full)	/	/	1.88µM	/	/	2.37µM
CCc1nc(N[C@H](C(=O)O)C(C)C)c2oc3ccccc3c2n1	.	.	?	.	.	.
CCOC(=O)Nc1nc(-c2ccc(Cl)cc2Cl)cs1	?	.	10.3µM	.	.	?
OC1(c2cccc(C(F)(F)F)c2)CCN(Cc2nnnn2Cc2ccccc2)CC1	?	-70.3	?	.	.	?
CNc1cccc2c1C(=O)c1ccccc1C2=O	?	-52	?	.	.	.
O=C(NCC(c1cccnc1)N1CCc2ccccc2C1)C(=O)Nc1ccccc1F (stereo not given)	/	/	20.6µM	/	/	14.6µM
COCCn1c(=O)c(CCc2ccccc2)nc2cnc(N3CCN(C)CC3)nc21	/	/	.	/	/	.
COc1cc(-c2nc(-c3ccc(NC(=O)c4ccc(Br)o4)cc3)no2)cc(OC)c1OC	10µM	.	16µM	?	?	13µM
O=c1c2cnn(-c3ccccc3)c2nc(-c2cccs2)n1-c1ccc(Br)cc1	.	.	0.581µM	.	.	?
O=C(O)/C=C/c1cn(-c2ccccc2)nc1-c1ccc(-c2ccc([N+](=O)[O-])cc2)o1	.	.	?	.	.	.
O=C(CN(C1CCCCC1)S(=O)(=O)c1ccc(F)cc1)NCC1CCCO1 (stereo not given)	/	-106	7.3µM	3.7µM	4.6µM	8.2µM
Cc1ccc(S(=O)(=O)N2CCOCC2)cc1NC(=O)C(c1ccc(Cl)cc1)C(C)C (stereo not given)	?	-58	?	.	.	?
COc1ccc(CCNC(=O)C2CCN(C(=O)c3cccs3)CC2)cc1	.	.	.	.	.	.
Cc1ccc2oc(C(F)(F)C(F)F)cc(=O)c2c1	.	.	.	.	.	.
OCCCn1c(C2CCCN2c2nc(-c3ccc(Cl)cc3)cs2)nc2cc(Cl)c(N3CCCCC3)cc21 (stereo not given)	/	.	?	.	.	?
CCN(CC(=O)Nc1c(F)cccc1F)C(=O)CNC(=O)C1CCCCC1	.	.	.	.	.	.
CCC(C)c1ccc(NC(=O)C2CC3CCC2C3)cc1 (stereo not given)	/	-55.3	25.9µM	.	.	?
Cc1ccc(S(=O)(=O)N2CCC(C(=O)Nc3ccccc3N3CCCCC3)CC2)cc1	?	.	?	.	.	18µM
CCOC(=O)N1CCC(n2c(SCC(=O)Nc3ccccc3OC)nc3ccccc3c2=O)CC1	?	.	?	.	.	?
CCS(=O)(=O)c1ncc(Cl)c(C(=O)NCc2ccccc2)n1	/	/	2.3µM	/	/	?
C[C@]12CC[C@H](O)CC1=CCC1C2CC[C@@]2(C)C1CC[C@@H]2NC(=O)[C@@H](N)Cc1ccccc1 (stereo not given in full)	.	-96.4	20.6µM	.	.	?
